From PubChem BioAssay (NCI) come the findings set out here.

Each structure is given as a SMILES string. This is part of a sample that, as a whole, favours compounds with a hit. Of some 83,000 tested, about 20% had one in any assay.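 Note: values are percent growth. 100 is the growth of untreated cells, values between 100 and 0 indicate rising inhibition; between -100 and 0 indicates cell death.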 Unmarked numbers belong to inactive results. Activity calls are given as the source filed them. The calls were made as follows: active = growth percent below 10; inactive = the rest.

What all share (assay): NCI-60 one-dose screen, 48 h (100 = growth as untreated, 0 = no growth, -100 = all killed)
Common to all, as to conditions: 10 µM unless noted

For assay [1], the system named is NCI-H23 lung.
The subject of assay [2] is NCI-H322M lung.
Assay [3] relates to HOP-62 NSCLC.
Assay [4] concerns NCI-H460 lung.
Assay [5] deals with HOP-92 NSCLC.
The test system of assay [6] is NCI-H522 lung.
Assay [7] has as its system A549/ATCC NSCLC.
In assay [8] the test system is 786-0 renal.
Assay [9] deals with COLO 205 colon.
The subject of assay [10] is DU-145 prostate.

Consider `O=c1oc2ccc(I)cc2c(=O)n1-c1ccc(F)cc1F`, for which the growth was 6.34% (active) in [1]; 9.77% (active) in assay [2]; 2.25% (active) in [3]; 6.35% (active) in assay [4]; -29.9% (active) in assay [5]; -7.49% (active) in [6]. Moreover, the growth in assay [7] is 6.11% (active); in assay [8], 21.3%; in assay [9] it was 104%; in [10], 15.5%.
For the compound `O=c1c(-c2nc3ccccc3[nH]2)cc2ccccc2n1Cc1cn(Cc2ccccc2Cl)nn1`, the growth in assay [1] was 56.9%; in assay [2] it was 52.3%; in assay [3] it was 35.1%; in assay [4], 6.86% (active); in assay [5], 11.3%; in [6] it was 45.1%. Also, the growth in assay [7] is 15.4%; in [8] it was -20.2% (active); in assay [9] it was 54%; in assay [10], 18.1%.
Regarding `CC1=C(C(=O)OCC2CCN(C(=O)OC(C)(C)C)CC2)[C@H](c2cccc(Br)c2)C2=C(CC(C)(C)CC2=O)N1`, the growth is 48.4% in assay [1]; 57.2% in [2]; 55.7% in assay [3]; 8.59% (active) in [4]; 61.7% in assay [5]; 19.8% in assay [6]. For the same compound, the growth in assay [7] was 17.3%; in [8] it was 44.1%; in assay [9] it was 27.4%; in assay [10], 38.3%.
Consider `O=C1/C(=C\c2ccc[nH]2)c2ccccc2N1c1ccccc1`, for which the growth in [1] is 87.9%; in assay [2] it was 91.7%; in [3], 106%; in assay [4] it was 95.8%; in [5], 96%; in [6], 75.5%. Also, the growth in assay [7] is 96%; in [8] it was 98.1%; in assay [9] it was 108%; in assay [10], 112%.
In the case of `COc1cccc(/C=C/C(=O)c2c(C)nc3ccccc3c2/C=C/c2ccccc2)c1OC`, the growth is 31.2% in assay [1]; 45.3% in assay [2]; 55.2% in assay [3]; 2.78% (active) in [4]; 60.7% in assay [5]; 3.88% (active) in assay [6]. Besides, the growth in assay [7] is 30.9%; in [8], 42.4%; in [9], 56.3%; in assay [10] it was 4.24% (active).
As for `CC1=CCC(OC(=O)C(C)(C)CCC(O)(C(=O)OC2(C(C)C)CCC3(C)OC3C2)C(C)C)(C(C)C)CC1` (stereo not given), the growth is -73.2% (active) in assay [1]; -93% (active) in assay [2]; -66.7% (active) in assay [3]; -84.2% (active) in [4]; -71.7% (active) in assay [5]; -76.3% (active) in [6]. Moreover, the growth in assay [7] was -82.8% (active); in assay [8], -90.5% (active); in [9] it was -61.5% (active); in assay [10], -95.8% (active).
Regarding `O=Cc1c(OCc2cnnn2CC(=O)Nc2ccc(Cl)cc2)ccc2ccccc12`, the growth was 101% in [1]; 102% in assay [2]; 101% in assay [3]; 104% in assay [4]; 103% in [5]; 89.3% in [6]. Moreover, the growth in assay [7] was 104%; in [8] it was 100%; in assay [9], 115%; in assay [10] it was 109%.
On to `C1=CC2(C=C1)OC21CCC2(C=CC3(C2)OC3C2CCCCC2)CC1` (stereo not given), for which the growth in assay [1] is 116%; in assay [2] it was 105%; in assay [3], 112%; in assay [4], 103%; in [5] it was 104%; in assay [6] it was 106%. Also, the growth was 101% in [7], 100% in assay [8], 120% in assay [9] and 112% in [10].
With `COC(=O)C1(C)COP(=O)(Nc2ccc(OC)cc2)OC1` (stereo not given), the growth in assay [1] was 102%; in assay [2], 90.3%; in assay [3], 107%; in assay [4], 109%; in assay [5] it was 109%; in assay [6], 111%. The growth in [7] was 98%; in assay [8] it was 99.1%; in assay [9], 109%; in assay [10] it was 111%.
As to `O=c1nc2sc3nc4ccccc4cc3cc-2s1`, the growth in assay [1] was 101%; in assay [2], 106%; in assay [3], 104%; in assay [4], 106%; in assay [5], 125%; in assay [6] it was 122%. Further, the growth in [7] is 117%; in assay [8], 103%; in assay [9], 127%; in [10], 114%.
As to `Nc1nc(-c2ccccc2Br)nn1-c1nc2ccccc2s1`, the growth was 98% in assay [1]; 105% in [2]; 105% in assay [3]; 100% in [4]; 99.6% in [5]; 85.6% in [6]. In addition, the growth in assay [7] is 98.4%; in assay [8] it was 104%; in assay [9], 110%; in [10], 110%.
Consider `Clc1ccc(COc2ccc(Nc3ncnc4onc(-c5ccccc5)c34)cc2)cc1`, for which the growth in assay [1] is 87.1%; in assay [2] it was 82.8%; in assay [3], 91.2%; in assay [4], 61%; in [5], 82.9%; in [6], 71.3%. Moreover, the growth is 82.8% in assay [7], 90.7% in assay [8], 93.5% in assay [9] and 72.7% in assay [10].
`CCn1c(-c2nonc2Nc2ccc(OC)cc2)nc2ccccc21`: the growth in assay [1] is 107%; in [2], 105%; in [3], 115%; in [4] it was 109%; in assay [5], 134%; in assay [6] it was 89%. For the same compound, the growth in assay [7] is 93.5%; in assay [8], 95.1%; in assay [9], 124%; in assay [10], 113%.
Turning to `O=c1c(-c2nc3ccccc3[nH]2)cc2ccccc2n1Cc1cn(Cc2ccc(N3CCOCC3)cc2)nn1`, the growth in [1] is 76.5%; in assay [2] it was 68.8%; in assay [3], 16.3%; in assay [4], 55.3%; in [5], 75.9%; in assay [6] it was 28%. The growth was 74.8% in assay [7], 57.1% in assay [8], 83.7% in [9] and 36.9% in assay [10].
